In all, about 310,000 compounds went through this assay and about 2,200 (0.71%) showed an effect of 50% or more. Effects have a minus sign here. The full list was thinned out, with strong results kept by preference.
Molecular target: human ether-à-go-go-related gene (hERG) potassium channel (human, UniProt Q12809)
Experiment: primary screen, population patch clamp on CHO cells stably expressing hERG; higher = less effect of the substance

human ether-à-go-go-related gene (hERG) potassium channel, sequence (Q12809 whole entry, looked up): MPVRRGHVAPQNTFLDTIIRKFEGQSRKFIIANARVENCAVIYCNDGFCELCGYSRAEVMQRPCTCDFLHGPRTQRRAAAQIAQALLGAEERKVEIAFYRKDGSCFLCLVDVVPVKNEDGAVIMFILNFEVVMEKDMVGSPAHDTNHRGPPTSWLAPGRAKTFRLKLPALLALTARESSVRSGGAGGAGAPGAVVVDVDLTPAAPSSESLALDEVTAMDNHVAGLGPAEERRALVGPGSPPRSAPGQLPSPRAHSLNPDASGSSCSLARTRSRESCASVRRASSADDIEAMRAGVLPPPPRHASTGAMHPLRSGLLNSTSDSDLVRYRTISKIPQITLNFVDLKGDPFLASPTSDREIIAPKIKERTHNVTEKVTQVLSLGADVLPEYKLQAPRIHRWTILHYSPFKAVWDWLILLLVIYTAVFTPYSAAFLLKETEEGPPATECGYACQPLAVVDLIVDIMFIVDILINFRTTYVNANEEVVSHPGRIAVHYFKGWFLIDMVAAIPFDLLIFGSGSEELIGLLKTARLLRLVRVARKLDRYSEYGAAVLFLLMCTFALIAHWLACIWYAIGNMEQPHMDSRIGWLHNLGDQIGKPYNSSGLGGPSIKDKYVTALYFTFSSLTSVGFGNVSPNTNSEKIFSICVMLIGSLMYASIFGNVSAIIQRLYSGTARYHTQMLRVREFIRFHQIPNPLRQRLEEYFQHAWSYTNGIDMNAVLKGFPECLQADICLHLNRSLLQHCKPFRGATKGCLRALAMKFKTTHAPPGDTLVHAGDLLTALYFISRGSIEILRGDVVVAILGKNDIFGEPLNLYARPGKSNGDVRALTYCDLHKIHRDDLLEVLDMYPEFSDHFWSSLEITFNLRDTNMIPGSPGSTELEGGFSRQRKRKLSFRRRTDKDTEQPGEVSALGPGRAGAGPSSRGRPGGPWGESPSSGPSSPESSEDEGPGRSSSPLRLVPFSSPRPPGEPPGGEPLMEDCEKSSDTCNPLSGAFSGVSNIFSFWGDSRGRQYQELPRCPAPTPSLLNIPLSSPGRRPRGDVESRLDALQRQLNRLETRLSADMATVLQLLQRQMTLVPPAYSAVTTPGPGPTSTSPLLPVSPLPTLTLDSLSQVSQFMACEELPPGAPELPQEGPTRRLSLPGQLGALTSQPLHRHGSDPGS

Compound | hERG current change (%, negative = inhibition) at 1uM
O=C(Nc1ccc(F)cc1)C1CCN(C(=O)c2ccc([N+](=O)[O-])cc2)CC1 | 11.5%
CCOC(=O)C(C)n1cnc2c1c(=O)[nH]c(=O)n2C (stereo not shown) | 8.76%
Cc1c(C(=O)N2CCC(N3CCSCC3)CC2)oc2c(F)cccc12 | 2.81%
CC1N(C(=O)N2CCOCC2)CCN1S(=O)(=O)c1ccc(Cl)cc1 (stereo not shown) | 4%
CN(C)S(=O)(=O)c1ccc(C(=O)NCC(C)(C)CN=C2NS(=O)(=O)c3ccccc32)cc1 | 1.35%
O=C(c1noc2c1CCCC2)N1CCN(c2ccc(F)cc2)CC1 | 20%
Cc1ccc(OCC(O)CN2CCN(CC(O)COc3ccc(C)cc3)CC2)cc1 (stereo not shown) | -8.83%
O=C(Nc1ccncc1)C1COc2ccccc2O1 (stereo not shown) | 1.88%
Cn1c(=O)[nH]c(=O)c2c1nc(N1CCCCCC1)n2CCSc1nc2ccccc2o1 | 7.86%
Cc1cccc(C)c1NC(=O)NC1(C(=O)NCc2ccncc2)CCCCC1 | 12.6%
CCOc1cc(/C=N/NC(=O)CNc2ccc(C)cc2)ccc1OC(=O)c1ccccc1 | -0.419%
COCCCNCCC(CCC(C)C)c1ccc2c(c1)OCO2.Cl (stereo not shown) | -85.8%
Cc1cccn2c(=O)c3cc(C(=O)NCCN4CCOCC4)c(=N)n(Cc4ccc(F)cc4)c3nc12 | -13.3%
N=c1c(S(=O)(=O)c2ccccc2)cc2c(=O)n3ccccc3nc2n1Cc1ccco1 | 18.6%
O=C(NCCN1CCN(C(=O)c2ccc(F)cc2)CC1)c1ccc(F)cc1 | -32%
CCn1c2ccccc2c2cc(NC(=O)COC(=O)c3ccccc3O)ccc21 | 15%
Cc1nc2sc(C(c3cccs3)N3CCN(Cc4ccccc4)CC3)c(O)n2n1 (stereo not shown) | -50.1%
O=C(c1c(F)cccc1F)N1CCN(c2ncccn2)CC1 | 12.5%
COc1nc2ccccc2c(=O)n1-c1ccc(C)cc1 | 7.4%
COc1nc(NC2CCCCC2)nc(NC(C)(C)C)n1 | 4.9%
Cc1ccc(C(=O)c2c3ccc(C(F)(F)F)cc3[n+]([O-])n2CCC(N)=O)cc1 | -28.8%
Cc1ccc(NC(=O)/C(=C/c2cccs2)NC(=O)c2ccco2)cc1 | 17%

Compound | hERG current change (%, negative = inhibition) at 1uM
COc1ccc(NC(=O)CN2CCN(S(=O)(=O)N3CCCCCC3)CC2)cc1 | -60.8%
O=C(Nc1ccccc1N1CCN(C(=O)c2ccccc2)CC1)c1cccc(Cl)c1 | -12.6%
COC(=O)/C=c1/s/c(=C(/C#N)C(=O)N2CCCCC2)n(-c2ccccc2)c1=O | 9.76%
COc1ccc(OCc2n(CC(=O)OC3CC(C)CCC3C(C)C)c3ccccc3[n+]2C)cc1.[Cl-] (stereo not shown) | -45.5%
Cc1cc(NCc2ccco2)nc(N2CCC(C(=O)NC3CCCCC3)CC2)n1 | -63.6%
COc1ccc(/C=N/N=C(/N)N[N+](=O)[O-])c(OC)c1 | 7.59%
COc1ccc(C(=O)CCN2CCN(c3ccc(OC)cc3)CC2)cc1 | -74.1%
COc1ccc(CN2C3CCC2CC(NC(=O)c2cccc(F)c2)C3)cc1 (stereo not shown) | -81.1%
CCOC(=O)C1(CCc2ccccc2)CCN(Cc2ccco2)CC1 | -42.7%
CCOC(=O)c1c(CN2CCN(C)CC2)n(C)c2cc(Br)c(OC)cc12 | -12.4%
CCOC(=O)c1cc2cc(OCc3ccccc3)ccc2nc1C | 8.83%
CCOC(=O)C1=C(C)NC(=S)N(C(C)=O)C1c1ccc(Cl)cc1 (stereo not shown) | 9.38%
COCCNC(=O)C(OC(=O)c1cc2oc(C)cc2n1C)C(C)C (stereo not shown) | 7.23%
C=CCC(=O)N(CC)CC1CCCN(CCc2cccc(F)c2)C1 (stereo not shown) | -17.6%
COc1cc(CN2CCC(CO)(CCOc3ccccc3)CC2)cc(OC)c1OC | 3.71%
COC(=O)C(CCCCNC(=O)c1ccc([N+](=O)[O-])cc1)NC(=O)c1ccc([N+](=O)[O-])cc1 (stereo not shown) | -84.2%
O=C1C=C(O)C(n2cncn2)C(c2ccc(F)cc2)C1 (stereo not shown) | -9.66%
O=C(Nc1cc(C(F)(F)F)ccc1Cl)C(NCc1ccccc1)c1ccccc1 (stereo not shown) | 15.6%
O=C(NCCNC(=O)c1ccc(Cl)cc1Cl)c1cnccn1 | 6.54%
CCOc1ccc(CN2CCN(CCCc3ccccc3)C(CCO)C2)cc1 (stereo not shown) | -75.8%
Cc1ccc(S(=O)(=O)N(CC(=O)NCc2cccnc2)C2CCCCC2)cc1 | -30.3%
COc1ccc(CN2CCN(Cc3ccc(C(F)(F)F)cc3)CC2)c(OC)c1.O=C(O)C(=O)O | -66.6%

Compound | hERG current change (%, negative = inhibition) at 1uM
COC(=O)c1ccc(CSc2nncn2C)cc1 | -4.1%
CNC(=O)NC(=O)CSc1nnc(C(F)(F)F)n1C | 8.32%
CCCN1C2CCCC1CC(NC(=S)Nc1cc(C)ccc1C)C2 (stereo not shown) | 8.55%
Cc1cc(NS(=O)(=O)c2ccc(NC(=O)COc3ccc(Cl)cc3Cl)cc2)no1 | -0.394%
CC1CCCN(CC(O)COc2ccc(-c3ccccc3)cc2)C1 (stereo not shown) | -57.8%
COc1cc(OC)c2nc(C)c3c(c2c1)N(c1ccc(O)cc1)CC3 | -57.2%
COc1ccc(OC)c(NC(=O)c2cccc(N3C(=O)C4C5CCC(C5)C4C3=O)c2)c1 (stereo not shown) | 2.22%
COc1ccc(C(=O)NC2CCN(Cc3c(F)cccc3Cl)CC2)cc1OC | 10.1%
COc1cccc(CN2C(=O)[C@H]3Cc4c([nH]c5ccccc45)C(C)(C)N3C2=O)c1 | 15.2%
c1cncc(-c2nnc(SCc3cccc4ccccc34)o2)c1 | 0.0047%
O=C(c1cc(COc2ccc3ncccc3c2)on1)N1CCCC1 | 13.5%
COc1ccc(-c2oc3cccnc3c2C#CC2(O)CCCCC2)cc1 | 6.61%
COc1ccc(C2c3ccc(O)cc3Oc3ncn4nc(-c5ccccn5)nc4c32)cc1OC (stereo not shown) | -50.1%
COc1cccc(NC(=O)NCCCCc2ccccc2)c1 | -0.169%
COc1ccccc1C(=O)N/C(=C/c1ccccc1)C(=O)NC(CCSC)C(=O)O (stereo not shown) | 12%
CC1CCc2c(sc3ncnc(NCCN4CCOCC4)c23)C1 (stereo not shown) | -13.1%
N/C(=N\OC(=O)c1cc(-c2ccccc2)nc2ccccc12)c1ccncc1 | 8.01%
O=C(NCC1CCCO1)c1ccc2c(=O)n(Cc3ccco3)c(SCC(=O)N3CCCC3)nc2c1 (stereo not shown) | -54%
Cc1ccccc1NC(=O)CCN1CCN(C/C=C/c2ccccc2)CC1 | -72%
O=c1c2c3c(sc2n(CCN2CCCC2)c(=O)n1Cc1ccco1)CCCCC3 | -67%
Cc1cc(C)c2nc(C(F)(F)F)nc(NCCCN3CCOCC3)c2c1 | 9.96%
Cc1ccc(C(=O)NC2CCCN(c3ccc(C(F)(F)F)cn3)C2)cn1 (stereo not shown) | 2.48%

Compound | hERG current change (%, negative = inhibition) at 1uM
Cc1cccc(NS(=O)(=O)c2cccc(C(=O)NCC3(N4CCCCC4)CCCCC3)c2)c1 | -45.1%
Cc1ccc(Cl)cc1N1CCN(C(=O)Cc2c(C(=O)O)[nH]c3ccc(Cl)cc23)CC1 | 22.4%
COC(=O)COc1ccc(S(=O)(=O)N2CCOCC2)cc1 | 13.1%
Cc1cccn2c(=O)c3cc(C(=O)NCCN4CCOCC4)c(=N)n(CCc4ccccc4)c3nc12 | -71.8%
O=C(C1CCCN(S(=O)(=O)c2cccc3cccnc23)C1)N1CCN(c2ccc(F)cc2)CC1 (stereo not shown) | -50.1%
COc1ccc(CCN(C)Cc2ccc(OCc3ccccc3)c(OC)c2)cc1OC | -42.9%
NC(=O)c1ccc(NC(=O)CCCNC(=O)c2ccc(Cl)cc2)cc1 | 16.6%
CCOC(=O)C1(CCOc2ccccc2)CCN(Cc2nccn2CC)CC1 | -5.37%
Cc1ccccc1-[n+]1c(-c2ccccc2)cc(-c2ccccc2)cc1-c1ccccc1.[O-][Cl+3]([O-])([O-])[O-] | -55.8%
COc1ccc(OC)c(N/C(N)=N/c2nc(C)cc(C)n2)c1 | -26.5%
COc1c(C)cc(Br)cc1C(=O)Nc1cccc(-c2nc3ncccc3o2)c1 | -7.42%
c1nc(Nc2ccc(N3CCOCC3)cc2)c2ccsc2n1 | 8.37%
COc1cccc(NC(=O)CN2CCN(c3ccc(F)cc3)CC2)c1 | 2.77%
O=C(/C=C/c1cccc(F)c1)N1CCN(c2ccccn2)CC1 | -68.4%
CN(C)CCCN1C(=O)CSC1c1ccc([N+](=O)[O-])cc1.Cl (stereo not shown) | -11.4%
O=C(COC(=O)c1cccs1)Nc1ccccc1Cl | 14.6%
Nc1nc(N)c(N=Nc2ccc(C(=O)O)cc2)c(N)n1 | 8.04%
C/C(=N\Nc1cccc2cccnc12)c1ccc[nH]1 | 6.24%
COc1ccc(S(=O)(=O)Nc2ccc(NC(C)=O)cc2)cc1Cl | 10.3%
N#Cc1cc2[nH]c3ccccc3c2[n+](-c2ccc([N+](=O)[O-])cc2)c1N.[Cl-] | -28.7%
CCN1/C(=C/c2ccc3cccc(C)c3[n+]2CC)Sc2ccccc21.[I-] | -76.4%
Cc1cc(C(=O)N/N=C/c2cccc(Cl)c2Cl)no1 | 3.36%

— publication PMC4336329 (PLoS ONE, 2015)
